Here are results for 12 compounds from PubChem BioAssay (NCI).

Values joined by “and” are separate entries in the source; they are usually repeats but may differ in a detail not shown here. Identical values can stand only once. The panel holds about 83,000 compounds, 20% with a hit somewhere; the sample as a whole holds those more often.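 Testing used 96-well plates and a 48-hour single-concentration exposure. Example: -40 means 40% of the starting cells died.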 Active and inactive are the calls of the source. Rule for the calls: active = growth percent below 10; inactive = the rest.

In this assay the test system is MDA-MB-468 breast. In words: NCI-60 one-dose screen, 48 h (100 = growth as untreated, 0 = no growth, -100 = all killed). The settings on record: 10 µM unless noted.
On to `CC(C)C[C@H](C(=O)O)N(C)C(=O)[C@@H]1CCCN1C(=O)[C@H](C)OC(=O)[C@H](CCC(N)=O)NC(=O)[C@@H]1CCC(=O)N1`, for which the growth was 107% (inactive).

`O=C(N/N=C(\CS(=O)(=O)c1ccccc1)c1cc2ccccc2oc1=O)c1ccccc1`: the growth was 117% (inactive). As for `CN1CCN(CCCN2c3ccccc3Sc3ccc(Cl)cc32)CC1`, the figure is -0.133% (active) and 70.8% (inactive). As for `CCc1ccc(C2=C/C(=C/c3ccc(Cl)cc3)C(=O)N2CCc2ccc(S(N)(=O)=O)cc2)cc1`, the figure is 13.5% (inactive); as for `O=C(c1ccccc1)N1N=C(c2ccc(-n3ccc(C(F)(F)F)n3)c(F)c2)CC1c1ccc[nH]1` (configuration not stated), 108% (inactive); as for `COc1ccc(-c2nc([C@@H](C)Sc3nc(N)cc(N)n3)c(C)s2)cc1OCCN1CCOCC1`, 92.7% (inactive). Consider `CCc1c(C)c2cc3c(c(C)c2oc1=O)OCC(=O)N3`, for which the growth is 69.4% (inactive). The value for `COc1ccc(/C=C2\c3cc(OC)c(OC)c(OC)c3CC[C@@H]2O)cc1F` was 13.5% (inactive). Regarding `O=C1C=C[C@H](O)[C@@]2(CO)O[C@@H]12`, the growth was 54.5% (inactive). For `C#CC[C@@H]1C[C@]2(C)[C@H]3CC=C4[C@H]5[C@@H](C)[C@H](C)CC[C@]5(C(=O)NCCCCN)CC[C@@]4(C)[C@]3(C)CC[C@H]2C(C)(C)[C@H]1OC(C)=O`, the growth was 81% (inactive).

For `CSc1ccc(C(=O)C[n+]2cccc(C)c2)cc1`, the growth was 91.1% (inactive). `COc1ccc(-c2cc(-c3cc(-c4ccc(OC)cc4)nc(N)n3)nc(N)n2)cc1`: the growth is 104% (inactive).
